Screening data deposited in PubChem by several laboratories.
m-calpain inh: inhibitors of pig calpain II, primary screen, biochemical, fluorogenic peptide substrate, 1536-well; AID 1236, 2008; purified calpain II, 30 min; 220,000 compounds, 0.37% hits; inhibition, % at 16 µM;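 active = inhibition above about 50%, limit read from the data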
Efa HMGR inh: inhibitors of E. faecalis class II HMGR, primary screen, biochemical, Enterococcus faecalis; HMG-CoA reductase (Enterococcus faecalis, mvaE); purified E. faecalis HMGR, NADPH absorbance 340 nm kinetic; inhibition, % at 10 µM; 190,000 compounds, 0.41% hits; AID 1066, 2008;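 active = inhibition above a set limit, the median over all tested compounds plus 3 SD, cut at about 9.5% in these data; inconclusive = no clear call, values can overlap the other calls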;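 note: enzyme runs in reverse so mevalonate oxidation gives rising NADPH absorbance; 0% = complete reaction with DMSO and 100% = background rate lacking mevalonate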
Arbovirus anti: antivirals against arbovirus infection, primary screen, cell-based, full library, 10K replicate subset. AID 1251, 2008. 200,000 compounds, 0.37% hits. inhibition, % at 10 µM. arbovirus infection cell-based antiviral screen; in the data active = inhibition above about 30%
ROMK mod: ROMK potassium channel modulators, primary screen, cell-based, thallium flux, MLSMR library | ATP-sensitive inward rectifier potassium channel 1 (Homo sapiens), P48048 | Tet-inducible ROMK, thallium flux fluorescence; actives lie on both sides | B-score at 10 µM | 130,000 compounds, 2% hits | AID 1918, 2009;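 active = signal ratio slope over the read window, or its plate-corrected B-score, at least 3 SD from the plate mean, either direction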;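 note: B-score of the F/F0 ratio slope over 7 to 12 s after thallium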
Target sequence (P48048 whole entry, looked up): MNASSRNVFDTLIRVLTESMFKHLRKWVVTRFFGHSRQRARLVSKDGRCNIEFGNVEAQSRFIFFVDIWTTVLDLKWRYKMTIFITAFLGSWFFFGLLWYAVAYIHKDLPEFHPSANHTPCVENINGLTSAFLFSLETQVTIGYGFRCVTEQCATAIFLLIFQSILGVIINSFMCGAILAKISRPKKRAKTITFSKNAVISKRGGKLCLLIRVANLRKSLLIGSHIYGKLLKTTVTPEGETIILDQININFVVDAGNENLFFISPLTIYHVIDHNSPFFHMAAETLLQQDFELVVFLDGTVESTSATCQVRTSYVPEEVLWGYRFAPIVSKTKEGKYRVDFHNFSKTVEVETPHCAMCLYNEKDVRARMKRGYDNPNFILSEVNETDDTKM
HSV replic up: enhancers of HSV replication in host cells, fold increase, host cell viability; HSV replication augmentation in cells; maximum fold increase; 220,000 compounds, 0.005% hits; in the data active = maximum fold increase above about 1.5; inconclusive = no clear call, values can overlap the other calls; tested in PC3 cells
ROMK hit retest: ROMK channel modulator hit retest, confirmation, cell-based, thallium flux, duplicate, resupplied hits | normalized thallium flux (F/F0 slope) at 10 µM | shares compounds with ROMK mod | 3,000 compounds, 54% hits | fluorescence ratio; hits give low values;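 active = Flux at 10 µM at least 3 SD below or above vehicle control mean in one or both replicates; inconclusive = no clear call, values can overlap the other calls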
Active calls of the source: *; i = inactive; ? = inconclusive; nt = no result shown; ! = not confirmed by another sample. Sampled rows, rich in hits. Any-hit rate of the full collection: about 2.1%.

SMILES	m-calpain inh	Efa HMGR inh	Arbovirus anti	ROMK mod	HSV replic up	ROMK hit retest
CC1CCN(c2nc(N3CCCCC3)nc(N3CCCCC3)n2)CC1	20.1	-0.6	10.5	nt	i	nt
Cc1cccc(C)c1OC(=O)CCN1C(=O)C2C3C=CC(C4CC34)C2C1=O (configuration not stated)	40.3	-1.9	-5.8	-0.859	i	nt
O=S(=O)(NCc1ccc(Cl)cc1)c1cccc2cccnc12	-5.8	nt	nt	0.946	i	nt
CCCCN1C(=O)C(=O)N(CC(=O)Nc2cc(OCC)c(N3CCOCC3)cc2OCC)C1=O	8.7	-1.7	2.6	-0.677	i	nt
O=C(CSc1nc2ccccc2c(=O)n1-c1ccccc1)N1CCCc2ccccc21	-7.3	-5.6	24.1	-0.931	i	nt
Cc1ccc(N2CS(=O)(=O)/C(=C/N(C)C)C2=O)cc1	-1.9	-3.2	-1.4	nt	nt	0.0818
COc1ccc(C(=O)Nc2ccc3oc(-c4cccnc4)nc3c2)cc1OC	-96.5	-0.2	2.7	-1.03	i	nt
O=C(Nc1sc2c(c1C(=O)c1ccccc1)CCCC2)c1cccnc1	-4.4	-5.0	-6.8	-3.72*	i	0.0675*
CCOC(=O)c1c(C)[nH]c(C(C)=O)c1C	14.2	-1.4	5.6	0.117	i	nt
O=C(c1ccncc1)c1ccc(N2CCN(C3CC(=O)N(Cc4ccccc4)C3=O)CC2)cc1 (configuration not stated)	0.8	-13.0	4.9	-4.04*	i	?
COc1ccccc1OCCOCCOc1ccccc1Cl	-5.5	-4.1	7.1	-2.83*	i	0.0736
[O-]c1c[n+](-c2ccc(-[n+]3cc([O-])on3)cc2)no1	-33.9	2.0	-1.6	0.308	i	nt
CC(C)(C)NC(=O)C(=O)NNC(=O)c1cccc(F)c1	20.8	-5.2	2.3	0.154	i	nt
CN(C)/C=C(\C=O)c1ccc(Cl)cc1Cl	1.3	-2.8	8.9	0.333	i	nt
O=C(NCc1cccnc1)/C(=C/c1ccc(-c2cccc(C(F)(F)F)c2)o1)NC(=O)c1ccccc1	-26.4	-2.4	-24.6	-5.05*	nt	0.0541*
CCOc1ccc(C(=O)c2cc([N+](=O)[O-])ccc2N2CCOCC2)cc1	2.6	-2.5	-16.4	6.66*	nt	0.0859
C/C(O)=c1/cnc2nc3ccccc3n2c1=O	-72.0	-0.6	9.7	-0.012	i	nt
CCc1oc2ccccc2c1C(=O)c1cc(Br)c(O)c(Br)c1	55.4*!	-1.1	-12.9	4.62*	i	0.155*
O=C1C2CCCN2C(c2ccccc2F)N1c1ccc(Cl)cc1 (configuration not stated)	15.8	-3.1	7.9	1.53*	i	0.0753
CCc1nnc(NC(=O)C2CCC(CNc3c(N4CCCCC4)c(=O)c3=O)CC2)s1 (configuration not stated)	21.8	nt	nt	-11.9*	i	0.0862
C1CCN(c2nc(N3CCCCC3)nc(N3CCNCC3)n2)CC1	0.4	-1.4	-46.7	-3.05*	i	0.0669*
CCOC(=O)c1nn(-c2ccc(C)cc2)c(=O)c2c(N)scc12	-15.6	-11.8	-3.1	nt	i	0.0805
O=C(CCl)c1ccc2c(c1)CCN2C(=O)C1CC1	2.7	-2.6	-23.7	-2.84*	i	0.0635*
O=C(NCc1nc2ccccc2[nH]1)C1=C[C@H](c2ccc3c(c2)OCO3)C[C@H](OCCCCO)O1	-4.2	-3.8	2.0	nt	i	nt
CC(=O)c1ccc(Nc2ccc(-c3ccccc3F)nn2)cc1	-1.3	-0.5	5.8	-0.0895	i	nt
CCCCC(=O)Nc1ccc(NC(=O)c2ccc([N+](=O)[O-])cc2)cc1OC	-13.9	-2.4	-1.3	0.28	i	nt
O=C(c1nnsc1S(=O)c1ccc(Cl)cc1)N1CCOCC1 (configuration not stated)	7.9	-0.1	-37.7	-6.29*	i	0.0519*
Nc1c(C(=O)c2ccccc2)sc2nsc(SCCN3CCCC3)c12	-12.0	nt	nt	nt	nt	nt
CCC(NC(=O)c1ccccc1NC(=O)c1ccccc1)C(=O)NNC(=O)c1cccnc1 (configuration not stated)	10.8	nt	nt	nt	i	nt
